# Bioassay records: PubChem BioAssay, National Center for Advancing Translational Sciences (NCATS)
# Most compounds without a hit are left out; they make up all but 2.4% or so of the library.
# D2 antag = antagonizes the human D2 dopamine receptor. P14416. HEK293 TREx D2 cells, calcium flux, dopamine EC80. inhibition, % at 10 µM. hit rate 2% among 340,000. AID 485344; in the data active means inhibition above about 30%; inactive means below that, where a call was filed
# Target sequence (P14416 whole entry, looked up): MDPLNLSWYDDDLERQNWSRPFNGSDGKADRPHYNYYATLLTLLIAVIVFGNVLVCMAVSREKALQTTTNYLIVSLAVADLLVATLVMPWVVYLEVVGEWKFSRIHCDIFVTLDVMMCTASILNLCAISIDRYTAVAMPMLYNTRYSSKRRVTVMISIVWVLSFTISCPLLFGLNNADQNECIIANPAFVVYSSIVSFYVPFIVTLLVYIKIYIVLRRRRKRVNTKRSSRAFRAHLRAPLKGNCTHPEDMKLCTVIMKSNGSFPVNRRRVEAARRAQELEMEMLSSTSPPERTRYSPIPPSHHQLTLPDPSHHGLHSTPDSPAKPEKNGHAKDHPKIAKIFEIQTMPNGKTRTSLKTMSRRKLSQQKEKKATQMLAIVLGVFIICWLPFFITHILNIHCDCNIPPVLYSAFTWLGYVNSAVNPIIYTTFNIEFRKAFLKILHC
#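 Read-out: kinetic calcium fluorescence (1 cycle/s) in inducible HEK293 T-REx D2 cells after an EC80 dopamine addition that followed 180 s compound preincubation. Loss of the dopamine response indicates antagonism.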
# D2 PAM-1 = human D2 receptor positive allosteric modulation. AID 624464. potentiation, % (concentration not given with the values). P14416. DiscoveRx D2 beta-arrestin cells, luminescence, 90 min; 100% = 57 uM dopamine signal. hit rate 0.23% among 360,000; in the data active means potentiation above about 50%; inconclusive means mostly about 30% to 49%
#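 PathHunter beta-arrestin assay in DiscoveRx D2 cells. Compounds were added with an EC20 of dopamine (50 nM final) for 90 min at 37 deg C. Luminescence was read 1 h after detection reagent, with 57 uM dopamine as the EC100 control.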
# D2 PAM-2 = D2 dopamine receptor (human) potentiation | P14416 | AID 485347 | hit rate 0.34% among 340,000 | HEK293 T-REx D2, calcium flux, EC20 dopamine potentiation | potentiation, % at 10 µM;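 active means potentiation over 3 SD above the plate norm, cut at about 30% in these data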
#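 Potentiation of an EC20 dopamine calcium response is measured in a force-coupled, tetracycline-inducible Hek293 Trex D2 line. Compound-only kinetic reads over 180 s flag agonists before dopamine addition.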
# D2 ag-1 = activates the human D2 dopamine receptor. P14416. DiscoveRx PathHunter D2 beta-arrestin, luminescence, 90 min; 100% = 57 uM dopamine signal. activation, % (no concentration beside the values). hit rate 0.084% among 360,000; in the data active means activation above about 40%; inconclusive means between about 15% and that limit
#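 DiscoveRx PathHunter D2 beta-arrestin cells (2,100/well) attached overnight, then compound-stimulated 90 min at 37 C in HBSS/10 mM HEPES/0.1% Tween-20 buffer; beta-galactosidase complementation read by luminescence after 1 h at ambient temperature. Dopamine 57 uM final (EC100) as control.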
# D2 ag-2 = agonists of human D2 dopamine receptor | hit rate 0.53% among 340,000 | activation, % at 2 µM | HEK293 T-REx D2 cells, calcium flux agonist mode | P14416;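 active means activation over 3 SD above normal in the single-dose calcium agonist read, cut at about 30% in these data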
#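 Agonism is scored from calcium flux in a force-coupled, inducible HEK293 cell line expressing D2, read kinetically for 180 s after compound addition against dopamine controls.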
# Hits are given with their value; – = inactive; ? = inconclusive; · = not tested or not shown.
SMILES,D2 antag,D2 PAM-1,D2 PAM-2,D2 ag-1,D2 ag-2
O=[N+]([O-])c1cccc(CN2CCC(Cc3ccccc3)CC2)c1,–,–,–,–,–
COc1cccc(-n2nnc3c(=O)n(CC(=O)OCc4ccccc4)cnc32)c1,–,–,50,–,–
O=S(=O)(/C=C/c1ccccc1)Nc1ccc2c(c1)OCO2,34,–,–,–,–
c1ccn2c(SCc3ccc4c(c3)OCCO4)nnc2c1,–,–,–,–,–
CCn1c(C)cc(C(=O)CSc2nnnn2C2CCCC2)c1C,30,–,–,–,–
CS(=O)(=O)N(Cc1ccccc1)c1ccc(C(=O)NCC2CCCO2)cc1 (stereo unspecified),33,–,–,–,–
O=C(N/N=C/c1ccccc1OC(F)F)C1=COCCO1,33,–,–,–,–
COc1ccc(CCNC(=O)CN2C(=O)COc3ccc(C)cc32)cc1OC,·,·,–,·,·
Cc1ccc(CN2C(=O)CCC2C(=O)NCCN2CCN(c3cccc(Cl)c3)CC2)cc1 (stereo unspecified),43.8,–,–,–,–
Cc1cc(C)c2c(C)c(C(=O)N3CCC(c4nc5ccccc5s4)CC3)oc2c1,·,·,–,·,–
Cc1ccc2cc(CN(CC3CCCO3)C(=S)NCc3ccco3)c(=O)[nH]c2c1C (stereo unspecified),33,–,–,–,–
O=C(CCc1nc(-c2cccs2)no1)Nc1cccc([N+](=O)[O-])c1,·,·,–,·,–
Cc1cccc(/C(N)=N/OC(=O)c2ccco2)c1,–,56,–,–,–
COc1ccc(-c2cc(C(F)F)n3ncc(C(=O)N4CCN5CCCC5C4)c3n2)cc1 (stereo unspecified),51.8,–,–,–,–
Cc1ccc(SCc2nc(-c3ccc(C(=O)Nc4cc(C)ccc4C)cc3)oc2C)cc1,·,·,–,·,–
CN(C)S(=O)(=O)c1cccc(NC(=O)CCSc2ccc(Cl)cc2)c1,33,–,–,–,–
Cc1c(Cl)c([N+](=O)[O-])nn1CC(=O)NCc1cccnc1,39.3,–,–,–,–
COC(=O)c1cc(C(=O)c2ccc(Cl)cc2Cl)cn1C,–,–,38.1,–,–
O=C(c1ccccc1F)N1CCCc2ccccc21,–,–,39,–,–
O=c1c2ccccc2[nH]c(=S)n1CCN1CCN(Cc2ccccc2)CC1,51.7,–,–,–,–
C=CCC(C#N)(c1ccc(OC)c(OC)c1)c1cnccn1 (stereo unspecified),–,–,–,–,–
CC(O)(c1cccc(F)c1)c1nc(-c2cnc3ccccc3c2)cs1 (stereo unspecified),·,65,·,148,·
CCc1c(C)sc2c1CCN(Cc1ccccc1F)C2c1ccccc1 (stereo unspecified),·,·,–,·,–
CCOc1ccccc1C(=O)NC1CC2CCCC(C1)N2C1CC1 (stereo unspecified),–,–,–,–,–
COc1cc(-c2nnn(CC(=O)Nc3ccc(OC(F)(F)F)cc3)n2)cc(OC)c1OC,·,·,–,·,–
SMILES,D2 antag,D2 PAM-1,D2 PAM-2,D2 ag-1,D2 ag-2
COc1ccccc1OC(=O)CCN1c2ccccc2Sc2ccccc21,–,–,–,–,–
O=C(CSc1ncnc2c1nnn2-c1ccc(F)cc1)NCC1CCCO1 (stereo unspecified),–,–,–,–,–
O=C(CSc1nc(=O)[nH]c2c1CCCC2)NCc1ccc(F)cc1,·,·,–,·,–
CC(=O)c1cc(-c2ccc(F)cc2)n(CC(=O)NC2CCCCCC2)c1C,·,·,–,·,–
Cc1cccc(C(=O)O[C@H]2[C@H](C)NS(=O)(=O)[C@H]3CC4C=C[C@]23O4)c1,·,–,·,–,·
CCC(Nc1ccc(-c2nc(-c3cccnc3)no2)cc1[N+](=O)[O-])c1ccccc1 (stereo unspecified),·,·,–,·,–
CCNc1nc(OC)nc(Oc2ccc(=O)n(-c3ccccc3)n2)n1,–,–,38.2,–,–
N/C(Cc1ccc(Cl)cc1Cl)=N\OC(=O)c1ccccc1F,–,61.3,–,–,–
O=C(NCC1CCCO1)/C(=C/c1ccccc1)NC(=O)c1ccccc1 (stereo unspecified),–,–,–,–,–
COC(=O)c1c(-c2cccs2)csc1NC(=O)COc1c(C)ccc(C)c1C,·,·,–,·,·
CCc1ccc(NC(=O)CC2C(=O)N(c3ccc(Cl)cc3)C(=O)N2Cc2cccs2)cc1 (stereo unspecified),·,·,·,·,–
CN(C)S(=O)(=O)c1ccc(Cl)c(NC(=O)C2CCN(S(=O)(=O)c3cccs3)CC2)c1,31,–,–,–,–
COc1ccc(S(=O)(=O)c2cn(C)c3cc(N4CCCCCC4)c(F)cc3c2=O)cc1,·,·,–,·,–
